About 79,000 compounds went through this panel and 15% of them were active in at least one assay; those are over-represented in the sample as a whole. Calls of active or inactive are those of the source. No stated cut-off is given here; in the data, active means growth inhibition above about 70%; inactive means the rest.
How the values were obtained:
[1] = NCI Yeast Anticancer Drug Screen. Data for the rad52 strain (AID 147);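 further: 0% = growth of vehicle-treated control cultures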; conditions: S. cerevisiae rad52 mutant growth inhibition, hits give high values
Summary of the method: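 Here a repair-compromised yeast strain receives each compound; its growth is then quantified and normalised to vehicle-only controls.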

[2] = NCI Yeast Anticancer Drug Screen. Data for the wt1 strain (AID 149);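 further: 0% = growth of vehicle-treated wt1 cultures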; conditions: S. cerevisiae wt1 strain (SPY 50644) growth inhibition, hits give high values
Summary of the method: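 Measured: growth of wt1 yeast under compound versus vehicle treatment, reported as inhibition.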

[3] = NCI Yeast Anticancer Drug Screen. Data for the rad50EPP+ strain (AID 151);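 further: 0% = growth of vehicle-treated control cultures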; conditions: S. cerevisiae rad50 mutant strain, hits give high values
Summary of the method: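 Read-out is yeast growth inhibition relative to vehicle; cells used were the rad50EPP+ strain.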

[4] = NCI Yeast Anticancer Drug Screen. Data for the mgt1 strain (AID 153); conditions: S. cerevisiae mgt1 mutant growth inhibition, hits give high values
Summary of the method: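 Measured: inhibition of mgt1 yeast growth by compound, normalized to vehicle-treated cultures.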

[5] = NCI Yeast Anticancer Drug Screen. Data for the rad50 strain (AID 155);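 further: 0% = growth of vehicle-only cultures of the same strain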; conditions: S. cerevisiae rad50 strain growth inhibition, hits give high values
Summary of the method: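 Growth of the mutant yeast was measured after compound exposure and referenced to vehicle-treated cultures.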

[6] = NCI Yeast Anticancer Drug Screen. Data for the mec2-1 strain (AID 157); conditions: S. cerevisiae mec2-1 strain, hits give high values
Summary of the method: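 Using mec2-1 yeast: add compound, measure growth, express inhibition versus vehicle-treated cultures.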

[7] = NCI Yeast Anticancer Drug Screen. Data for the sgs1 mgt1 strain (AID 161);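 further: 0% = growth of cultures given vehicle only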; conditions: S. cerevisiae sgs1 mgt1 strain, hits give high values
Summary of the method: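 Compounds are added to genetically altered yeast, and growth is compared with cultures given vehicle alone to give percent inhibition.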

[8] = NCI Yeast Anticancer Drug Screen. Data for the CLN2oe strain (AID 163);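 further: 0% = growth of vehicle-only control cultures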; conditions: S. cerevisiae CLN2oe strain, hits give high values
Summary of the method: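 Whole-cell yeast growth assay. A strain engineered for altered cell-cycle control received compound, and inhibition relative to vehicle-treated cultures was recorded.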

[9] = NCI Yeast Anticancer Drug Screen. Data for the cln2 rad14 strain (AID 165);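 further: 0% = growth equal to vehicle treated cultures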; conditions: S. cerevisiae cln2 rad14 strain, hits give high values
Summary of the method: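 Yeast strain cln2 rad14, bearing defects in cell cycle control and DNA repair, serves as the test system; values reflect growth inhibition compared with vehicle.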

[10] = NCI Yeast Anticancer Drug Screen. Data for the bub3 strain (AID 167); conditions: S. cerevisiae bub3 mutant strain, hits give high values
Summary of the method: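 Whole-cell yeast assay. The mutant strain was incubated with compounds, and growth inhibition was determined by comparison with vehicle-treated cells.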

[11] = NCI Yeast Anticancer Drug Screen. Data for the wt2 strain (AID 169);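 further: 0% = growth of vehicle-treated yeast cultures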; conditions: S. cerevisiae wt2 strain growth inhibition, hits give high values
Summary of the method: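 Treated yeast vs. vehicle-treated yeast: growth inhibition determined.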

[12] = NCI Yeast Anticancer Drug Screen. Data for the mlh1 strain (AID 171);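 further: 0% = growth of vehicle-treated control cultures of the same strain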; conditions: S. cerevisiae mlh1 strain growth inhibition, hits give high values
Summary of the method: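 A yeast strain with a defined genetic lesion serves as the test organism. Cultures receive compound or vehicle, and growth is measured.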

[13] = NCI Yeast Anticancer Drug Screen. Data for the sgs1 strain (AID 173);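 further: 0% = growth of vehicle-only control cultures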; conditions: S. cerevisiae sgs1 mutant, hits give high values
Summary of the method: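 A genetically defined yeast mutant is incubated with the test compound, and its growth is compared to that of the same strain given vehicle.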

[14] = NCI Yeast Anticancer Drug Screen. Data for the mlh1 rad18 strain (AID 175); conditions: S. cerevisiae mlh1 rad18 strain growth inhibition, hits give high values
Summary of the method: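 Steps: expose repair-defective yeast to compound; measure growth; express inhibition against vehicle-treated controls.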

[15] = NCI Yeast Anticancer Drug Screen. Data for the rad18 strain (AID 177); conditions: S. cerevisiae rad18 mutant growth inhibition, hits give high values
Summary of the method: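 Measured value is growth inhibition of a yeast strain bearing a DNA repair alteration, referenced to vehicle-treated cells.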

[16] = at 5.0 µM (retest, dose inferred, filed as 0.5)
[17] = at 50.0 µM (retest, dose inferred, filed as 5.0)

Measured: growth inhibition

NCCOc1ccc(/C(=C(/Cl)c2ccccc2)c2ccccc2)cc1
active: [1]; at 33.0 µM 98% | [1]; at 100.0 µM 96% | [2]; at 33.0 µM 98% | [2]; at 100.0 µM 97% | [3]; at 33.0 µM 97% | [3]; at 100.0 µM 96% | [4]; at 33.0 µM 98% | [4]; at 100.0 µM 96% | [5]; at 33.0 µM 99% | [5]; [17] 98% | [5]; at 50.0 µM 85.5% | [5]; at 100.0 µM 96% | [6]; at 33.0 µM 98% | [6]; [17] 99% | [6]; at 50.0 µM 93.8% | [6]; at 100.0 µM 97% | [7]; [17] 98% | [7]; at 50.0 µM 92.7% | [8]; at 33.0 µM 98% | [8]; at 100.0 µM 96% | [9]; [17] 98% | [9]; at 50.0 µM 92.2% | [10]; at 33.0 µM 99% | [10]; [17] 98% | [10]; at 50.0 µM 91.8% | [10]; at 100.0 µM 96% | [11]; at 33.0 µM 98% | [11]; at 100.0 µM 97% | [12]; at 33.0 µM 99% | [12]; at 100.0 µM 97% | [13]; at 33.0 µM 99% | [13]; at 100.0 µM 97% | [14]; [17] 98% | [14]; at 50.0 µM 88.7% | [15]; at 33.0 µM 99% | [15]; at 100.0 µM 97%
inactive: [1]; at 1.2 µM -10% | [1]; at 3.7 µM -15% | [1]; at 11.0 µM 23% | [2]; at 1.2 µM 1% | [2]; at 3.7 µM -4% | [2]; at 11.0 µM 5% | [3]; at 1.2 µM 0% | [3]; at 3.7 µM 9% | [3]; at 11.0 µM 15% | [4]; at 1.2 µM -6% | [4]; at 3.7 µM -7% | [4]; at 11.0 µM 13% | [5]; at 1.2 µM -3% | [5]; at 3.7 µM 3% | [5]; [16] 17% | [5]; at 11.0 µM 39% | [6]; at 1.2 µM -5% | [6]; at 3.7 µM -17% | [6]; [16] 7% | [6]; at 11.0 µM 11% | [7]; [16] 7% | [8]; at 1.2 µM 18% | [8]; at 3.7 µM 12% | [8]; at 11.0 µM 36% | [9]; [16] 37% | [10]; at 1.2 µM 0% | [10]; at 3.7 µM -35% | [10]; [16] -11% | [10]; at 11.0 µM 14% | [11]; at 1.2 µM -4% | [11]; at 3.7 µM 0% | [11]; at 11.0 µM 2% | [12]; at 1.2 µM 18% | [12]; at 3.7 µM 10% | [12]; at 11.0 µM 34% | [13]; at 1.2 µM 26% | [13]; at 3.7 µM 23% | [13]; at 11.0 µM 55% | [14]; [16] -1% | [15]; at 1.2 µM 16% | [15]; at 3.7 µM 29% | [15]; at 11.0 µM 30%
